Assay results reported in the supplement of paper PMC13380429.

System: Vero E6 infected with SARS-CoV-2
Assay: inhibition of SARS-CoV-2 cytopathic effect; higher = more antiviral protection, active = above 15
Settings: 48 h

Measured: inhibition of SARS-CoV-2 cytopathic effect

Cc1c(C)c2c(c(C)c1O)CCC(C)(C(=O)O)O2 (stereo not given) [trolox]
inactive: 1 nM 4.59% | 8.33 nM 3.64% | 100 nM 1.16% | 833.33 nM 6.02% | 10000 nM 2.14%

COc1cc(OC)c(/C=C2/C(=O)Nc3ccccc32)c(OC)c1
inactive: 1 nM 2.03% | 8.33 nM 1.86% | 100 nM 2.55% | 833.33 nM 1.29% | 10000 nM -1.88%

CNC(=O)c1cc(Oc2ccc(NC(=O)Nc3ccc(Cl)c(C(F)(F)F)c3)c(F)c2)ccn1 [regorafenib]
inactive: 1 nM 2.3% | 8.33 nM 3.25% | 100 nM 1.21% | 833.33 nM -1.69% | 10000 nM 2.67%

CC(C)C[C@H](NC(=O)[C@@H](Cc1c[nH]c2ccccc12)NC(=O)[C@H](Cc1ccc(O)cc1)NC(=O)[C@H](CO)NC(=O)[C@H](Cc1c[nH]c2ccccc12)NC(=O)[C@H](Cc1c[nH]cn1)NC(=O)[C@@H]1CCC(=O)N1)C(=O)N[C@@H](CCCNC(=N)N)C(=O)N1CCC[C@H]1C(=O)NCC(N)=O [triptorelin]
inactive: 1 nM -0.4% | 8.33 nM 2.79% | 100 nM 1.66% | 833.33 nM 2.17% | 10000 nM 0.84%

C=C[C@@]1(C)CC(=O)[C@]2(O)[C@@]3(C)[C@@H](O)CCC(C)(C)[C@@H]3[C@H](O)[C@H](OC(C)=O)[C@@]2(C)O1 [colforsin]
inactive: 1 nM 2% | 8.33 nM 2.29% | 100 nM 2.56% | 833.33 nM -1.53% | 10000 nM 0.905%

COc1cc2ncnc(Nc3ccc(F)c(Cl)c3)c2cc1OCCCN1CCOCC1 [gefitinib]
inactive: 1 nM -1.32% | 8.33 nM -0.45% | 100 nM -4.25% | 833.33 nM -11.2% | 10000 nM -22.2%

CC(C)[C@@H]1C(=O)N(S(C)(=O)=O)[C@@H]2CCN(C(=O)/C=C/CN3CCCCC3)[C@H]21
inactive: 1 nM -0.03% | 8.33 nM -1.45% | 100 nM 1.05% | 833.33 nM -0.28% | 10000 nM 0.66%

C[C@H](CCC(=O)O)[C@H]1CC[C@H]2[C@@H]3CC[C@@H]4C[C@H](O)CC[C@]4(C)[C@H]3CC[C@]12C [lithocholic-acid]
inactive: 1 nM -0.57% | 8.33 nM 0.93% | 100 nM -0.13% | 833.33 nM 0.9% | 10000 nM -0.77%

CCCCN1CCCCC1C(=O)Nc1c(C)cccc1C (stereo not given) [bupivacaine]
inactive: 1 nM 2.92% | 8.33 nM -0.56% | 100 nM -2.62% | 833.33 nM 1.82% | 10000 nM 0.61%

CC[C@@H]1C(=O)OC[C@@H]1Cc1cncn1C [pilocarpine]
inactive: 1 nM 0.9% | 8.33 nM 1.12% | 100 nM 1.22% | 833.33 nM 3.49% | 10000 nM 3.05%

Nc1ccc(C(=O)NCC(=O)O)cc1 [4-aminohippuric-acid]
inactive: 1 nM -2.16% | 8.33 nM -0.24% | 100 nM -0.14% | 833.33 nM 0.71% | 10000 nM -1.9%

Cc1ccc(C(=O)Nc2cccc(C(F)(F)F)c2)cc1Nc1nc(-c2cccnc2)nc2c1cnn2C
active: 10000 nM 28.1%
inactive: 1 nM -0.06% | 8.33 nM 0.17% | 100 nM 3.74% | 833.33 nM 8.31%

FC(F)(F)C(F)(F)C(F)(F)C(F)(F)C(F)(F)C(F)(F)C(F)(F)C(F)(F)Br [perflubron]
inactive: 1 nM -0.32% | 8.33 nM 1.61% | 100 nM 1.51% | 833.33 nM -1.6% | 10000 nM 0.45%

O=C(Oc1ccccc1)c1ccccc1O [phenyl-salicylate]
inactive: 1 nM -7.58% | 8.33 nM -2.22% | 100 nM -0.85% | 833.33 nM 3.43% | 10000 nM 5.08%

Clc1cccc(Nc2nnc(-c3ccccc3)c3ccccc23)c1
inactive: 1 nM 1.65% | 8.33 nM 2.3% | 100 nM 2.13% | 833.33 nM 1.98% | 10000 nM 2.92%

CCCCN1CCC(CNC(=O)c2c3n(c4ccccc24)CCCO3)CC1 [piboserod]
inactive: 1 nM -0.67% | 8.33 nM 1.75% | 100 nM 0.6% | 833.33 nM -0.97% | 10000 nM 1.25%

O=c1ccn([C@@H]2O[C@H](COP(=O)(O)OP(=O)(O)OP(=O)(O)O)[C@@H](O)[C@H]2O)c(=O)[nH]1
inactive: 1 nM -0.655% | 8.33 nM 1.84% | 100 nM 3.83% | 833.33 nM 2.04% | 10000 nM -0.735%
